Screening results from PubChem BioAssay.
CSC inhib = cancer stem cell inhibition. cancer stem cell-like cells viability, luminescence. inhibition, % at 7.5 µM. 1.1% of 300,000 active. AID 2717; in the data active = inhibition above about 75%; inconclusive = no clear call, values can overlap the other calls; tested in HMLE shEcad cells
Beta apoptosis = beta cell apoptosis inhibition; 0.8% of 300,000 active; protection from apoptosis, % (no concentration beside the values); AID 435005; INS-1E cytokine-induced death, ATP luminescence, 48 h; percent of positive-control rescue, neutral wells zero;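 active = Every replicate reaches about 75%, or at least half do and their mean reaches it too, limit read from the data; inconclusive = At least half of replicates reach the limit but their mean does not; inactive = Under half of replicates reach the limit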;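 also: 0% = cytokine-treated negative control wells and 100% = positive control rescue; higher means more ATP so stronger rescue from cytokine killing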
MPTP block = blocks calcium-induced mitochondrial swelling; isolated mouse mitochondria, Ca2+ swelling absorbance, 30 min; inhibition, % at 10 µM; 1.4% of 360,000 active;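 active = inhibition of 50% or more, scaled per plate between neutral and stimulator controls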;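 also: 0% = DMSO wells given calcium and 100% = 1 mM EGTA wells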
Mdm2-MdmX inh = disrupts the human Mdm2-MdmX interaction; O15151+Q00987; SaOS-2 split-luciferase Mdm2/MdmX complementation, luminescence; inhibition, % at 8 µM; 3% of 330,000 active; AID 485346;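 active = inhibition of at least 50% at 8 µM in the primary screen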
Target sequence (O15151 whole entry, looked up): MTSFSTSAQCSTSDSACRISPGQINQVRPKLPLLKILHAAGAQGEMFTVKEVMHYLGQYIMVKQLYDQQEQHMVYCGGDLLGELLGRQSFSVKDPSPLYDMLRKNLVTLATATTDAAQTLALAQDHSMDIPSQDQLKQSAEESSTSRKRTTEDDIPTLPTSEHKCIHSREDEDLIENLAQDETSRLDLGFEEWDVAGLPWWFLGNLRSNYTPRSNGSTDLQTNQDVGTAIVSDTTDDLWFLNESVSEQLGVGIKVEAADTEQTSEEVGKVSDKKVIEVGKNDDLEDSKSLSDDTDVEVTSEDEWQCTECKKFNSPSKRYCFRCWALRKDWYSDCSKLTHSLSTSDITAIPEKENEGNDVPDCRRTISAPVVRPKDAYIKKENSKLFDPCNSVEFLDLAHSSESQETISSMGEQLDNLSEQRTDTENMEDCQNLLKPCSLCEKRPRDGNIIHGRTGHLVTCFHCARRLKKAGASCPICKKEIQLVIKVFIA
Target sequence (Q00987 whole entry, looked up): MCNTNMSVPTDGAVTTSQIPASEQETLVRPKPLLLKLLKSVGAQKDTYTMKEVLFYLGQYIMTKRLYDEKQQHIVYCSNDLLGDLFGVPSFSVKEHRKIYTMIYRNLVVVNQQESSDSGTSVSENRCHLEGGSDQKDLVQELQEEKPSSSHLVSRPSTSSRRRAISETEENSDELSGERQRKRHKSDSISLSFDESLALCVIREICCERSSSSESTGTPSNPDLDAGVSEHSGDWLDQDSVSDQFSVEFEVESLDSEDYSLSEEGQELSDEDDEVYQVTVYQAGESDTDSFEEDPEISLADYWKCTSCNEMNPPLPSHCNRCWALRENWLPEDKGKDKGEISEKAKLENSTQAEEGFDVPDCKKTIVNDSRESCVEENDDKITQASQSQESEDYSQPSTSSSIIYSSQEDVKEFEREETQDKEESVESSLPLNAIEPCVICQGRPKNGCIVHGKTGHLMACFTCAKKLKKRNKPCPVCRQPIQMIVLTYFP
Calb FLC = affects C. albicans growth with fluconazole | 0.57% of 300,000 active | growth inhibition, % (test concentration not listed) | C. albicans CaCi-2 (fluconazole-resistant clinical isolate) + fluconazole, Alamar Blue growth, 48 h;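 active = growth inhibition above about 58% in most replicates, limit read from the data, passing the limit was not always enough; inconclusive = exactly half the replicates above a set limit; inactive = most replicates below a set limit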;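 also: all wells also contain fluconazole at 8 µg/ml as a sub-toxic cotreatment; 0% = median of DMSO wells and 100% = median of geldanamycin control wells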
SKKanGAS inh = inhibitors of SKKanGAS S. pyogenes growth in kanamycin (SK-promoter or general growth effect); 1.3% of 300,000 active; BacTiter-Glo, 6 h; inhibition, % at 7.5 µM;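 active = mean replicate score, as percent of positive control median, at least 50; inconclusive = mean below 50 but one replicate at or above 50; inactive = mean and every replicate below 50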;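 also: strain carries kanamycin resistance gene driven by streptokinase promoter and grows in 40 µg/ml kanamycin; loss of luminescence reflects streptokinase promoter inhibition or plain growth inhibition; 0% = median of DMSO wells and 100% = positive control at its reference dose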
Mdm2 MdmX conf = confirmation of human Mdm2/MdmX interaction inhibitors. shares compounds with Mdm2-MdmX inh. Mdm2-MdmX binding, luminescent assay. inhibition, % at 8 µM. 55% of 10,000 active; in the data active = inhibition above about 40%
FLuc counter = inhibits full-length luciferase, flagging false Mdm2/MdmX hits. SaOS-2 full-length luciferase counterscreen, luminescence. inhibition, % at 8 µM. shares compounds with Mdm2-MdmX inh. AID 504607. 77% of 6,200 active;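 active = mean inhibition at 8 µM reaching about 37%, which flags the compound as non-specific, limit read from the data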;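 also: p53-null SaOS-2 cells with luciferase driven by a doxycycline-inducible promoter; compound on cells about two nights before reading with doxycycline added after day one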
Active calls of the source: *; ? = inconclusive; / = no result shown. Rows were chosen to be rich in hits. Some 5.4% of all compounds tested hit in one or more screens of this group.

SMILES | CSC inhib | Beta apoptosis | MPTP block | Mdm2-MdmX inh | Calb FLC | SKKanGAS inh | Mdm2 MdmX conf | FLuc counter
COc1ccccc1-c1nc(C#N)c(N2CC(C)CC(C)C2)o1 (stereo unspecified) | 11 | 2 | 2 | 9 | 9 | -9 | / | /
Cc1cccc(NC(=O)CSc2nc3[nH]ncc3c(=O)n2-c2ccccc2)c1 | 4 | -7 | / | 22 | 3 | 1 | / | /
COc1nc(Cl)cn(-c2ccc(C)cc2)c1=O | -2 | -3 | 4 | -15 | -1 | -4 | / | /
C=CC[C@]12CC=CC(=O)[C@@]1(O)O[C@H](c1ccc(OC)c(OC)c1)[C@H]2C | 39 | -6 | 0 | 50* | -2 | 0 | 30 | /
COc1ccccc1NC(=O)c1cnc(Nc2ccccc2OC)c2ccccc12 | 66 | 26 | 2 | 52* | 2 | 2 | 58* | 66*
COc1ccc(Cn2c(CCC(=O)Nc3ccccc3)nc3cccnc32)cc1 | 14 | -2 | 1 | 77* | 8 | -5 | 13 | /
COc1ccccc1NC(=O)COc1ccc2ccccc2c1 | -3 | / | -2 | -9 | 7 | 36 | / | /
CCN(CCNC(=O)C1CCN(Cc2nc(-c3ccc(Cl)cc3)oc2C)CC1)c1ccccc1 | 40 | / | -3 | 51* | ? | 3 | 54* | 48*
CN(C)C(=O)c1ccc2c(c1[N+](=O)[O-])C(=O)c1ccccc1C2=O | 5 | 29 | 1 | 14 | -3 | 19 | / | /
O=C(/C=C\c1ccco1)Nc1cc([N+](=O)[O-])ccc1F | / | 53 | -1 | 59* | -8 | -13 | 58* | 124*
Cc1ccc(C)c(N2CCN(C(=O)Cn3ncc4c([nH]c5ccc(C)cc54)c3=O)CC2)c1 | -10 | 1 | -2 | 52* | 0 | -2 | -4 | /
Cc1cc(C)n(CCC(=O)N/N=C/c2c(O)ccc3ccccc23)n1 | 16 | 93* | 3 | 73* | 40 | 3 | 78* | 52*
Cc1ccsc1/C=N/n1c(C2CCCCC2)n[nH]c1=S | -18 | 6 | 2 | 8 | 16 | -8 | / | /
COc1ccc(CNC(=O)Cn2cnc3c(NCc4ccccc4)ncnc32)cc1 | / | / | -2 | 61* | / | / | 28 | /
COc1ccc(C(=O)NC2CCCc3c2cnn3-c2cc(F)cc(F)c2)c(OC)n1 (stereo unspecified) | 1 | -2 | 0 | 20 | 3 | 7 | / | /
COc1ccc(NC(=O)CSc2nc3sc(C)c(C)c3c(=O)n2Cc2ccco2)cc1 | / | -8 | -1 | 87* | -8 | -3 | 12 | /
NS(=O)(=O)c1ccc(CCNC(=O)c2ccncc2)cc1 | 23 | 12 | -1 | 10 | 17 | 10 | / | /
CCN(CC)CCn1c2c(c(SCC(=O)Nc3nc(C)cs3)nc1=O)CCC2 | -9 | -11 | -1 | 52* | -2 | -2 | 15 | /
Cc1cccc(OCCCC(=O)Nc2ccc(S(=O)(=O)Nc3onc(C)c3C)cc2)c1C | 1 | -2 | -2 | 19 | 0 | 13 | / | /
Cc1cc(-c2ccc(C)c(S(=O)(=O)NCC3CCN(Cc4ccc(F)cc4)CC3)c2)on1 | / | 6 | 0 | 30 | 2 | -7 | / | /
CN(C)c1nc(NCc2ccccc2)nc(N/N=C/c2ccc(Br)cc2)n1 | 5 | 10 | -2 | 90* | -17 | 1 | 33 | /
CN1CCN(c2ncnc3c2[nH]c2ccc(F)cc23)CC1 | -4 | 2 | -6 | 20 | 1 | 0 | / | /
Cc1ccccc1-c1nc2cc(Cl)ccc2c(=O)o1 | 10 | -1 | 3 | 52* | -1 | 2 | 50* | 76*
COc1cc(SC#N)ccc1N=Cc1c(C)[nH]n(-c2ccc(Cl)cc2)c1=O | -1 | 70 | 4 | 23 | -5 | -1 | / | /
Cc1ccc(S(=O)(=O)NCCC2(C(C)C)CCOC(C)(C)C2)cc1 (stereo unspecified) | -18 | -4 | 0 | 36 | 4 | -1 | / | /
SMILES | CSC inhib | Beta apoptosis | MPTP block | Mdm2-MdmX inh | Calb FLC | SKKanGAS inh | Mdm2 MdmX conf | FLuc counter
CC1=NN(c2nc3ccccc3[nH]2)C(=O)C1Cc1ccccc1 (stereo unspecified) | 100* | 99* | -1 | 85* | -2 | 89* | 81* | 36*
Cc1ccc(Oc2ccc(Cl)cc2NC(=O)c2ccc(F)cc2F)cc1 | 8 | 3 | -1 | -33 | -8 | -20 | / | /
CCOC(=O)c1sc2nccc(N(C)C)c2c1N=CNOCc1ccccc1 | 53 | 3 | -1 | -8 | -3 | -3 | / | /
COc1ccc(C2CC(c3ccccc3)=NN2C(=O)COC(=O)c2cccc(S(=O)(=O)N3CCOCC3)c2)cc1 (stereo unspecified) | -2 | 13 | 1 | 2 | 8 | 15 | / | /
CCOC(=O)C1CCN(c2cc3c(cc2NC(=O)c2ccc(OC)c(OC)c2)n(C)c(=O)n3C)CC1 | -11 | 21 | -1 | 65* | -6 | 28 | 26 | /
C=CCC1(CC=C)CCCN1C(=O)c1cc(COc2cccc(OC)c2)on1 | 12 | 5 | 1 | 17 | -24 | 0 | / | /
Cc1cc(NC(=O)CSc2nc(C(C)C)nc3ccccc23)no1 | 39 | -6 | -2 | 39 | 1 | 6 | / | /
C=CCNC(=O)c1ccc(-c2nc(-c3ccc(Cl)c(Cl)c3)cs2)cc1 | -9 | -15 | 2 | 52* | -2 | 8 | 25 | /
COCCNCCCCOc1ccc(Br)cc1C | -4 | -2 | 0 | 18 | -2 | 6 | / | /
CN(C)c1ccc(C=c2c3ccccc3n3c2cc(-c2ccc(Cl)cc2)[n+]3C)cc1 | / | / | 22 | / | / | / | / | /
Fc1ccccc1/C=N/NC(=S)Nc1ccc(Cl)cc1Cl | 64 | 13 | 2 | 80* | 36 | -2 | 72* | 90*
Cn1cccc1-c1cc(C(=O)N/N=C/c2cc(Br)ccc2O)[nH]n1 | / | 21 | 1 | 74* | 33 | 90* | 78* | 26
CCN(CC)C(=O)C1CCCN(C(=O)c2cc(COc3ccc4ncccc4c3)on2)C1 (stereo unspecified) | -14 | / | 4 | 16 | 0 | -5 | / | /
CCCCn1cnc2c(c(-c3ccccc3)c(-c3ccccc3)n2Cc2ccco2)c1=N | 87* | 114* | 3 | 98* | -5 | 1 | 73* | 60*
O=C(O)CCC(=O)Nc1nnc(C(F)(F)F)s1 | -8 | 2 | 0 | -3 | / | / | / | /
c1ccc2c(c1)OCC(c1csc3ncnc(N4CCCCC4)c13)O2 (stereo unspecified) | -8 | 2 | 18 | 65* | -25 | 11 | 18 | /
c1cnc2c(c1)ccc1cccnc12 | 3 | 59 | 3 | 77* | 110* | 24 | 82* | 50*
Cc1c(C(=O)NCCC2=CCCCC2)oc2ccc(S(=O)(=O)N3CCOCC3)cc12 | 16 | 14 | 3 | 54* | / | / | 34 | /
CCN(CC(=O)NCc1cccs1)C(=O)c1ccc([N+](=O)[O-])o1 | 2 | -15 | -1 | 18 | 10 | 1 | / | /
CCC(=O)N1CCN(c2ccc(NC(=O)c3ccc([N+](=O)[O-])o3)cc2Cl)CC1 | / | / | 1 | / | 1 | 18 | / | /
